Drawing on PubChem BioAssay AID1063 (University of Pittsburgh Molecular Library Screening Center, 2008), this text covers inhibition for 59 compounds.

Hit rate of the full screen: of about 200,000 compounds, about 18,000 (9%) were called active. This is one part of a sample in which actives are shown more often than they occur. Values without a mark were called inactive. Cut-off read from the data, not from the text of the source: active = inhibition above about 50%; inactive = the rest.

The term inhibition denotes the change of the read-out against control, counted positive when it falls.

The experiment in a line: antileishmanial activity against promastigotes – primary screen (AID 1063).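 Note: promastigotes grown with compound for 44 hours at 28 °C.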 The note with it: Leishmania major promastigotes, resazurin fluorescence viability; at 10 µM; hits give high values. On the technique in general: The colour change of resazurin is a common sign of viable cells or microbes.
As to `CCOc1ccc(NC(=O)CN2CCN(CC(=O)Nc3ccc(OC)cc3)CC2)cc1`, the inhibition was 39.6%.

On to `Cc1ccccc1CC1(CO)CCCN(C(=O)c2cc(-c3ccccc3)no2)C1` (centres undefined), for which the inhibition was -3.77%.

`Cc1ccc(Nc2nc(-c3sc(NC(=O)c4ccccc4)nc3C)cs2)cc1`: the inhibition is 15.7%.

For `Cc1ccc(S(=O)(=O)N2CCOCC2)cc1C(=O)OC1CCCCC1=O` (centres undefined), the inhibition was 1.9%.

Turning to `O=C(NCc1ccc(Cl)cc1)NCc1ccc(Cl)cc1`, the inhibition is -7.12%.

For the compound `C/C(Cn1nnc2ccccc21)=N\OC(=O)c1cc(F)c(F)cc1Cl`, the inhibition was 2.7%.

For the compound `c1cncc(-c2nnc3n2C2(CCCCC2)Cc2ccccc2-3)c1`, the inhibition is -0.67%.

Turning to `Cc1ccc(C2CC(c3cccc(C)c3)n3nc(N)nc3N2)cc1` (centres undefined), the inhibition was 67.6% (active).

Take `CC(=O)Nc1ccc(S(=O)(=O)Oc2ccc(/C=N/N=C3/NC(=O)C(CC(=O)O)S3)cc2)cc1` (centres undefined): the inhibition is -13.1%.

Turning to `c1ccc(-c2ccccc2OCCN2CCCCC2)cc1`, the inhibition is 8.2%.

Regarding `Cc1cc(C(=O)N/N=C/c2ccccc2[N+](=O)[O-])c(C)o1`, the inhibition is -4.59%.

`COc1cccc(CC2(CO)CCCN(Cc3nc(-c4cccs4)oc3C)C2)c1` (centres undefined): the inhibition was 2.57%.

Consider `COc1ccc(-n2nnnc2SCC(=O)Nc2ccccc2)cc1`, for which the inhibition was -4.13%.

Regarding `CN1C=CC=C/C1=C1\SC(=S)N(Cc2ccccc2)C1=O`, the inhibition is -0.34%.

Regarding `Cc1ccc(OCC(=O)NC(C)c2ccccc2)c([N+](=O)[O-])n1` (centres undefined), the inhibition is 11.1%.

Turning to `COc1ccc2cc(CCl)c(Cl)nc2c1`, the inhibition is 5.05%.

As to `Cc1ccc(-n2cc(CN(C)Cc3nccn3C)c(-c3cccc(C)c3)n2)cc1`, the inhibition was 39%.

With `COc1cc(NC(=O)COC(=O)c2cnc(C)cn2)c(C)cc1[N+](=O)[O-]`, the inhibition is -4.51%.

`Cc1ccc(-n2[nH]c(C)c(/C=N/NC(=O)c3cccc([N+](=O)[O-])c3)c2=O)cc1C`: the inhibition was 96.9% (active).

For the compound `CC(C)N(C(=O)CSc1nc(COc2ccccc2)nc2ccccc12)C(C)C`, the inhibition was 21.6%.

Consider `Cc1nc(SCc2ccc(F)cc2)c([N+](=O)[O-])[nH]1`, for which the inhibition is -7.82%.

Take `C=CCn1c(C)cc(C2=NNC(=NCC)SC2)c1C`: the inhibition is 58.5% (active).

On to `CCCOc1ccc(C2NC(=O)NC(c3ccccc3)=C2C(C)=O)cc1OCC` (centres undefined), for which the inhibition is 71.8% (active).

For `O=C(Cn1nnc2ccccc2c1=O)NCc1ccc(Cl)cc1`, the inhibition was -4.83%.

For `CCN1CCN(C(=O)CN(C)S(=O)(=O)c2ccc3ccccc3c2)CC1`, the inhibition was 0.63%.

As for `CC(=O)Nc1ccc(OCC(=O)NCc2ccc(C)cc2)cc1`, the inhibition was -6.13%.

For the compound `Cc1ccc(NC(=O)c2cccnc2C(=O)Nc2ccc(C)cc2)cc1`, the inhibition is -1.85%.

For `COC(=O)c1ccc(CSc2nnc(N)s2)o1`, the inhibition is -5.93%.

As to `O=C(/C=C/c1ccc(Cl)c([N+](=O)[O-])c1)c1cccnc1`, the inhibition was 100% (active).

`Cc1nc(-c2ccc(Cl)cc2)sc1C(=O)CBr`: the inhibition was -12.4%.

With `CSCCC(Nc1ccc(S(=O)(=O)N2CCOCC2)cc1[N+](=O)[O-])C(=O)OCC(=O)N(C(C)C)C(C)C` (centres undefined), the inhibition is 6.07%.

`COC(=O)Cc1ccc(OCC(=O)Nc2ccc(OC(F)(F)F)cc2)cc1`: the inhibition was 54.1% (active).

`O=C(NNC(=O)C1CCN(c2ncccn2)CC1)c1ccccc1`: the inhibition was -7.74%.

As to `COc1ccc(C(=O)CN(C(=O)c2ccc(Cl)cc2)N2C(=O)c3ccccc3C2=O)cc1`, the inhibition is -4.51%.

Consider `Cc1ccc(-c2noc(CSc3nnnn3-c3ccccc3)n2)cc1`, for which the inhibition is 7.86%.

For the compound `CCCCOc1ccc(C(C)(O)CCN2CCOCC2)cc1` (centres undefined), the inhibition was 67.4% (active).

Take `Cc1cc(C)c(C(N)=O)c(Cl)n1`: the inhibition is -12.9%.

For the compound `CN1CCNC(=O)C1CC(=O)N1CC=C(c2ccc(F)cc2)CC1` (centres undefined), the inhibition is -0.97%.

For `Cc1ccc(F)cc1NC(=O)c1ccc2c(c1)OCO2`, the inhibition was -6.66%.

In the case of `COc1ccc(C2=NO[C@@H]3C(=O)N(Cc4ccccc4)C(=O)[C@H]23)cc1OC`, the inhibition is -2.75%.

Consider `CCCOc1ccc(Cn2ccnc2)cc1[N+](=O)[O-]`, for which the inhibition is 85.9% (active).

Regarding `CCn1c(COc2ccccc2)nnc1SCC(=O)Nc1ccc2c(c1)OCCO2`, the inhibition is -3.59%.

Regarding `COc1ccc(-c2nn(C)c(=O)c3ccccc23)cc1NC(=O)COc1ccccc1`, the inhibition is 8.76%.

As for `O=c1[nH]n2c(-c3ccccc3)nc(O)c2c2ccccc12`, the inhibition was -6.91%.

With `COc1ccc(/C=N/NC(=O)c2cccc(C(F)(F)F)c2)cc1`, the inhibition was 12%.

As for `CCOC(=O)C1=C(N)N(c2ccc(C)cc2)C2=C(C(=O)CCC2)C1c1cccs1` (centres undefined), the inhibition was 92.3% (active).

With `CCc1n[nH]c(=S)n1/N=C/c1c[nH]c2ccc(Br)cc12`, the inhibition was 11.7%.

For `COc1ccccc1NC(=O)c1c(Br)cnn1C`, the inhibition was -1.37%.

Consider `Cc1[nH]c(=O)c(C(=O)/C=C/c2ccccc2)c2c1CCCC2`, for which the inhibition was 98.8% (active).

Turning to `O=C(CSc1ccccc1)Nc1cc(Cl)ccc1Oc1ccccc1`, the inhibition is 14.8%.

Take `Cc1nc([N+](=O)[O-])c(NCCCO)n1Cc1ccccc1`: the inhibition was 10.7%.

Turning to `Cc1[nH]c2c(C(=O)N3CCCC(CCC(=O)NCc4ccccc4F)C3)cccc2c1C` (centres undefined), the inhibition was 3.43%.

`CNC(=O)/C(C#N)=C/c1c(F)cccc1Cl`: the inhibition is 99.2% (active).

Regarding `O=C1c2cccc3c([N+](=O)[O-])ccc(c23)C(=O)N1CC1CCCO1` (centres undefined), the inhibition is 101% (active).

For `Cc1cccc(C(=O)N2CCC(c3nc4ccccc4s3)CC2)c1`, the inhibition was -2.51%.

In the case of `Cc1cccc(C)c1NC(=O)CNC(=O)Cc1ccc(Br)cc1`, the inhibition was -3.9%.

With `CSc1ccc(CN2C(=O)NC3(CCCCCC3)C2=O)cc1`, the inhibition was 9.1%.

As to `CC(=O)c1ccc(N2CCN(CC(=O)Nc3ccccc3N3CCOCC3)CC2)cc1`, the inhibition is 12.9%.

Consider `CCCCN(C)C(=O)c1ccc2c(c1)N(CC)C(=O)c1ccccc1S2(=O)=O`, for which the inhibition is -6.56%.
